# Measurements: PubChem BioAssay AID2534 (National Center for Advancing Translational Sciences (NCATS), 2010)
# Inconclusive results are not listed. Calls of active or inactive are those of the source. Calls come from the whole dose curve; as a rule, active = well fitted curve in the direction sought with a large enough effect; inconclusive = small, poorly fitted or top-dose-only effect, or effect the other way, or another doubt; inactive = no such curve, though single readings can be large or run the other way.
# Biological target: Pyruvate kinase PKLR (Homo sapiens) (UniProt P30613)
# Experiment: Secondary Concentration-Response Assay for Activators of Human Reticulocyte Pyruvate Kinase: for Probe SAR
# Settings: purified hPK-R, ATP production, Kinase-Glo luminescence; series mostly up to 57.5 µM
# Text: NIH Chemical Genomics Center [NCGC]
# Wael M. Rabeh, Lyudmila Nedyalkova and Hee-Wan Park [Structural Genomics Consortium, 100 College St. Toronto, Ontario, Canada]
# Human pyruvate kinase reticulocyte (hPK-R) enzyme was supplied as a highly purified (>95% pure) preparation from Structural Genomics Consortium in Toronto (Ontario, Canada) and assayed for its ability to generate ATP from ADP using phosphoenolpyruvate (PEP) as a substrate. ATP generation was detected in a coupled reaction by luciferase-mediated luminescence, an ATP-dependent process. Pyruvate kinase substrates, PEP and ADP, were present in the assay at Km and approximately 10-fold below Km respectively. The enzyme was assayed at an intermediate level of activity to screen for both inhibitors and activators.
# NCGC Assay Protocol Summary for R-isoform
# Three uL of substrate mix (at r.t.) in assay buffer (50 mM Imidazole pH7.2, 50 mM KCl, 7 mM MgCl2, 0.01% Tween 20, 0.05% BSA) was dispensed into white solid bottom 1,536 well microtiter plates so that the final concentrations of substrates in the assay were 0.1 mM ADP and 0.5 mM PEP. 23 nL of compound were delivered by a pin tool and 1 uL of enzyme mix (final concentration of 0.1 nM) in assay buffer (4 degree Celsius) was added. Plates were incubated at room temperature for 1 hour. Two uL of detection mix (Kinase-Glo, Promega; at 4 degree Celsius protected from light) was added and luminescence read by a ViewLux (Perkin Elmer) at 1 second exposure/plate. Data were normalized to the uninhibited (row 31). Additionally, a no enzyme and 5-fold enzyme control was dispensed in row 32, split equally between the two conditions.
# Sequence of Pyruvate kinase PKLR (Homo sapiens) (P30613 whole entry, looked up): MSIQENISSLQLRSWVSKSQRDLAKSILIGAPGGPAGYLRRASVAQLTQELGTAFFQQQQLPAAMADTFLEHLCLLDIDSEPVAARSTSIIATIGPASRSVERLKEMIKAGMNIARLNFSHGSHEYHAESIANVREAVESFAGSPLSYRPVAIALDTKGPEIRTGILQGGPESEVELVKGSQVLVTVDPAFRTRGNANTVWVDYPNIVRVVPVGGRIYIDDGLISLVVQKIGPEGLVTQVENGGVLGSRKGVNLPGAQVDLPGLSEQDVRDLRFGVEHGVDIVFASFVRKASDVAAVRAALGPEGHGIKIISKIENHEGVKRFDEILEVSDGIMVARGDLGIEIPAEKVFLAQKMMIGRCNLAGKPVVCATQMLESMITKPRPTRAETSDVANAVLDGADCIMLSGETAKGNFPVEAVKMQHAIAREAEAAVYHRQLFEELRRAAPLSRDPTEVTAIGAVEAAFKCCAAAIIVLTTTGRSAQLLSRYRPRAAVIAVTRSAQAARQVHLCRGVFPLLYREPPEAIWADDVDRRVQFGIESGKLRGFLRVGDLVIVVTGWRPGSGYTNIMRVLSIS
row,Compound,outcome
1,O=C1c2ccccc2C(=O)N1Cc1cccnc1,inactive
2,COc1cccc(NS(=O)(=O)c2ccc3c(c2)CCC(=O)N3)c1,inactive
3,N#Cc1cccc(NS(=O)(=O)c2ccc3c(c2)CCC(=O)N3)c1,inactive
4,O=C1CCc2cc(S(=O)(=O)Nc3ccc(Cl)c(Cl)c3)ccc2N1,inactive
5,Cc1ccccc1NS(=O)(=O)c1ccc2c(c1)CCC(=O)N2,inactive
6,O=C1c2ccccc2C(=O)N1Cc1ccccn1,inactive
7,Cc1ccc(NS(=O)(=O)c2cc3c(cc2F)NC(=O)CC3)cc1Cl,inactive
8,O=C1CCc2cc(S(=O)(=O)Nc3cccc(-c4ccccc4)c3)ccc2N1,inactive
9,O=C1CCc2cc(S(=O)(=O)Nc3cccc(F)c3)ccc2N1,inactive
10,COc1cccc(Cn2ncc3c4sc(S(C)=O)cc4n(C)c3c2=O)c1 (stereo not given),inactive
